Measured values from PubChem BioAssay (NCATS).
Several values for one entry are separate records, joined by “and”; a condition that tells them apart may be missing. Equal entries are not always repeated. Results filed as inconclusive are left out. Entries that show only a call come without a potency. Activity calls are given as the source filed them. Unless noted, calls follow the shape of the dose curve; as a rule, active = well fitted curve in the direction sought with a large enough effect; inconclusive = small, poorly fitted or top-dose-only effect, or another doubt; inactive = no such curve, though single readings can be large; an effect the other way counts as inactive or inconclusive.

Tests used:
[1] = molecular target: Cytochrome P450 2C9 (Homo sapiens) (UniProt P11712); test: qHTS Assay for Inhibitors and Substrates of Cytochrome P450 2C9 (AID 883); also: nearly all actives have a fitted effect of over 60% in size; also: potency is read from the fitted curve at half-maximal effect
Method in brief: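 CYP2C9 deoxyluciferin hydroxylation, 37C, 60 min with NADPH regeneration; 10nM enzyme, 100uM Luciferin-H (KM). Glo detection reagent stopped reaction; luminescence normalized to sulphaphenazole (57uM) full inhibition.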

[2] = molecular target: Cytochrome P450 2D6 (Homo sapiens) (UniProt P10635); test: qHTS Assay for Inhibitors and Substrates of Cytochrome P450 2D6 (AID 891); also: nearly all actives have a fitted effect of over 60% in size; also: potency is read from the fitted curve at half-maximal effect
Method in brief: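 Human CYP2D6 (5 nM) with 30 uM Luciferin-ME EGE (at Km) in 100 mM KPO4, compound preincubated 10 min, then NADPH regeneration system for 60 min at room temperature. Luciferin read by luminescence; normalized to 1.43 uM quinidine.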

[3] = molecular target: Cytochrome P450 2C19 (Homo sapiens) (UniProt P33261); test: qHTS Assay for Inhibitors and Substrates of Cytochrome P450 2C19 (AID 899); also: nearly all actives have a fitted effect of over 60% in size; also: potency is read from the fitted curve at half-maximal effect
Method in brief: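 In 50mM KPO4, the reaction held 5nM enzyme and KM-level (10uM) Luciferin-H EGE; it ran 60 min at 37C after NADPH regeneration and a 10 min compound preincubation. Luminescence values were scaled to 57uM ketoconazole as complete inhibition.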

[4] = qHTS Assay for Identification of Small Molecule Agonists for Thrombopoietin (TPO) Signaling Pathway (AID 917)
Method in brief: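 Murine Ba/F3 cells stably expressing human TPO receptor and a Glycoprotein IIb promoter–luciferase reporter were IL-3-starved overnight, then treated with compounds plus TPO (26 pM final, its EC50) for 24 hrs at 37 C; luminescence was read.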

[5] = molecular target: Muscarinic acetylcholine receptor M1 (Rattus norvegicus) (UniProt P08482); test: qHTS Assay for Antagonists of Acetylcholine Muscarinic M1 Receptor: Kinetic Measurement of Intracellular Calcium Response (AID 943); also: nearly all actives have a fitted effect of over 75% in size; also: potency is read from the fitted curve at half-maximal effect
Method in brief: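 CHO cells expressing rat M1 receptor, Fluo-4 loaded, preincubated 10 min with compound, then stimulated with EC80 carbachol (100 nM final). Kinetic calcium fluorescence over 4 min; response taken as peak over basal signal.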

[6] = molecular target: Muscarinic acetylcholine receptor M1 (Rattus norvegicus) (UniProt P08482); test: qHTS Assay for Antagonists of Acetylcholine Muscarinic M1 Receptor: Measurement of IP-One Response (AID 944); also: nearly all actives have a fitted effect of over 75% in size; also: potency is read from the fitted curve at half-maximal effect
Method in brief: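 CHO cells stably expressing rat M1, pretreated 10 min with compound, then stimulated 30 min with carbachol at EC80 (200 nM) in LiCl-containing buffer pH 7.4; IP1 accumulation read by HTRF competition (665/620 nm).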

[7] = molecular target: Cytochrome P450 3A4 (Homo sapiens) (UniProt P08684); test: qHTS Assay for Activators of Cytochrome P450 3A4 (AID 885); also: nearly all actives have a fitted effect of over 65% in size
Method in brief: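 Human CYP3A4 (20 nM) with Luciferin-PPXE at 25 uM (its KM) in 200 mM KPO4; 10 min compound preincubation, then NADPH regeneration and 60 min reaction at RT. Luciferin read by luminescence; normalized to 57 uM ketoconazole full inhibition.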

[8] = qHTS Assay for Identification of Small Molecule Antagonists for NFkB Signaling Pathway (AID 895; active = well fitted inhibition curve with a large enough effect in the signal ratio, with a control signal flat, not every such curve was filed as active; the % refers to the signal ratio)
Method in brief: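 NFkB-bla ME-180 cervical carcinoma cells with beta-lactamase reporter under NFkB response element; compounds added, then TNF alpha at 10 pM final (EC50), 5 h at 37 C. LiveBLAzer substrate 2 h, room temperature; emission 460/530 nm at 405 nm excitation.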

[9] = molecular target: Cytochrome P450 3A4 (Homo sapiens) (UniProt P08684); test: qHTS Assay for Inhibitors and Substrates of Cytochrome P450 3A4 (AID 884); also: series mostly up to about 57 µM; nearly all actives have a fitted effect of over 50% in size
Method in brief: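 20 nM human CYP3A4 with 25 uM Luciferin-PPXE (at KM) in 200 mM KPO4, preincubated 10 min with compound; NADPH regeneration started a 60 min RT reaction. Luciferin detected by luminescence, normalized to 57 uM ketoconazole as full inhibition.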

[10] = tested on: Zika virus NS2B-NS3 protease (linked construct); test: Primary screen NINDS Rhodamine qHTS for Zika virus inhibitors (AID 1347160); also: nearly all actives have a fitted effect of over 55% in size
Method in brief: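 Purified NS2B-NS3 protease with the NS2B hydrophilic domain joined by a flexible linker (25 nM) in 10 mM Tris-HCl pH 8.0, 0.01% Tween 20, preincubated 15 min at RT with compound; Rhodamine110 peptide substrate 1.5 µM; fluorescence change over 15 min; 4-parameter Hill fit.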

[11] = OV-KATE Cancer Cell Toxicity qHTS against the NCATS CANVASS Library (AID 1347345)
Method in brief: (§1)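 Viability was assessed by adding CellTiter-Glo reagent to treated cultures and reading luminescence after 15min at room temperature. Treatment lasted 72 h at 37 degrees C/5% CO2, using an 11-point series on 1000 cells/well.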

[12] = HPAF-II Cancer Cell Toxicity qHTS against the NCATS CANVASS Library (AID 1347346); also: series mostly up to about 38 µM; nearly all actives have a fitted effect of over 55% in size
Method in brief: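 HPAF-II cells at 1000 cells/well were treated with an 11-point concentration series for 72 hours at 37 degrees C. Viability read by CellTiter-Glo luminescence.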

[13] = UWB1.289 Cancer Cell Toxicity qHTS against the NCATS CANVASS Library (AID 1347347); also: series mostly up to about 38 µM; nearly all actives have a fitted effect of over 60% in size
Method in brief: as §1

[14] = OV-SAHO Cancer Cell Toxicity qHTS against the NCATS CANVASS Library (AID 1347348); also: series mostly up to about 38 µM; nearly all actives have a fitted effect of over 55% in size
Method in brief: as §1

[15] = Panc-1005 Cancer Cell Toxicity qHTS against the NCATS CANVASS Library (AID 1347349)
Method in brief: as §1

[16] = SW1088 Cancer Cell Toxicity qHTS against the NCATS CANVASS Library (AID 1347350); also: nearly all actives have a fitted effect of over 75% in size
Method in brief: as §1

[17] = COV-362 Cancer Cell Toxicity qHTS against the NCATS CANVASS Library (AID 1347352); also: series mostly up to about 38 µM
Method in brief: (§2)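 Cells at 1000/well were given compound 4 h after plating in an 11-point series. Viability was read by CellTiter-Glo luminescence after 72 h at 37 degrees C.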

[18] = A2780 Cisplatin Sensitive Ovarian Cancer Cell Toxicity qHTS against the NCATS CANVASS Library (AID 1347353); also: nearly all actives have a fitted effect of over 60% in size
Method in brief: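 A2780 cells, 750/well, settled 4 h at 37 °C, then treated with an 11-point compound series for 72 h. Viability was read as ATPLite luminescence after 10 min at room temperature, with bortezomib as control.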

[19] = UWB1.289-WTBRCA1 Cancer Cell Toxicity qHTS against the NCATS CANVASS Library (AID 1347354)
Method in brief: as §2

[20] = HPAF-II 24hr Apoptosis Induction qHTS against the NCATS CANVASS Library (AID 1347356)
Method in brief: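 HPAF-II cells (500/well) exposed to compounds in 11-point series for 24 h at 37 degrees C; caspase-3/7 activity read by Caspase-Glo luminescence after 15 min at room temperature. Doxorubicin titration as control.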

Chain of Cytochrome P450 2C19 (Homo sapiens) (P33261 whole entry, looked up): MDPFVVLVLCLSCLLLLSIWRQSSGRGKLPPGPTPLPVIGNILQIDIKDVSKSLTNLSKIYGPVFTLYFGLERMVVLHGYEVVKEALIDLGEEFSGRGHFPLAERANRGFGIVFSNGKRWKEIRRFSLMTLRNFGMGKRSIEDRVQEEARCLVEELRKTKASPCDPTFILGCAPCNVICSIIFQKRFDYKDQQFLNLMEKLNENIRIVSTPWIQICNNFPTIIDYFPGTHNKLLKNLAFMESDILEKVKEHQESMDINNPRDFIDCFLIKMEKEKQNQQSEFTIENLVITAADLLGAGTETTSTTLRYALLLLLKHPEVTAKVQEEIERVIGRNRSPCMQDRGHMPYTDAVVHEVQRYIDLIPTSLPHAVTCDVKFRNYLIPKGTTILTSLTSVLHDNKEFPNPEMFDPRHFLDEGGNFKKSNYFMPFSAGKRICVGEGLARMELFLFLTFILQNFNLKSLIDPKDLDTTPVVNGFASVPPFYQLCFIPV
Chain of Muscarinic acetylcholine receptor M1 (Rattus norvegicus) (P08482 whole entry, looked up): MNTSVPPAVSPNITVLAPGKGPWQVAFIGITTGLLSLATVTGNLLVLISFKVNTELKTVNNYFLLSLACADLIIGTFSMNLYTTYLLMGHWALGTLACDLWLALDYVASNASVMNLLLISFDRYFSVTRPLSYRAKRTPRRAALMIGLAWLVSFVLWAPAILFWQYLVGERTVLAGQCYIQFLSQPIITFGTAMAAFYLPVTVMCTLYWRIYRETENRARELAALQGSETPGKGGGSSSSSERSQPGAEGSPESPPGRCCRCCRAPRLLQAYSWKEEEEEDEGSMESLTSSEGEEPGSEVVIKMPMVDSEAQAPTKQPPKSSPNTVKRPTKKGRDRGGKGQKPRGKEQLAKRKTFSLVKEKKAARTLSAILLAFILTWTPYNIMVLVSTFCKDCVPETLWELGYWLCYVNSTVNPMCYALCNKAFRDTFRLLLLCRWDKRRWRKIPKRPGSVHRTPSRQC
Chain of Cytochrome P450 2C9 (Homo sapiens) (P11712 whole entry, looked up): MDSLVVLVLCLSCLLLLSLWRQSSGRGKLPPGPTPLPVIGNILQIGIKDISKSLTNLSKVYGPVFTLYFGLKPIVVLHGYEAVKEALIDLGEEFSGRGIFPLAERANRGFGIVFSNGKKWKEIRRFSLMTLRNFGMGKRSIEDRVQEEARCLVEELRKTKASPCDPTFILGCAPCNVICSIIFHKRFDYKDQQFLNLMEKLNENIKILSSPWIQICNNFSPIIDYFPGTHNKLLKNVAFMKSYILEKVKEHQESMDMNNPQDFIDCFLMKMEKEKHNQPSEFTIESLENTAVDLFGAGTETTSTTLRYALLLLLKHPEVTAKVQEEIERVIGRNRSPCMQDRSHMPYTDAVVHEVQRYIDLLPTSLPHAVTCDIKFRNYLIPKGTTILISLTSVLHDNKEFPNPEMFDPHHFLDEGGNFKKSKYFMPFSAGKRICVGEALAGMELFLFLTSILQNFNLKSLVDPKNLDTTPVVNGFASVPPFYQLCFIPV
Chain of Cytochrome P450 2D6 (Homo sapiens) (P10635 whole entry, looked up): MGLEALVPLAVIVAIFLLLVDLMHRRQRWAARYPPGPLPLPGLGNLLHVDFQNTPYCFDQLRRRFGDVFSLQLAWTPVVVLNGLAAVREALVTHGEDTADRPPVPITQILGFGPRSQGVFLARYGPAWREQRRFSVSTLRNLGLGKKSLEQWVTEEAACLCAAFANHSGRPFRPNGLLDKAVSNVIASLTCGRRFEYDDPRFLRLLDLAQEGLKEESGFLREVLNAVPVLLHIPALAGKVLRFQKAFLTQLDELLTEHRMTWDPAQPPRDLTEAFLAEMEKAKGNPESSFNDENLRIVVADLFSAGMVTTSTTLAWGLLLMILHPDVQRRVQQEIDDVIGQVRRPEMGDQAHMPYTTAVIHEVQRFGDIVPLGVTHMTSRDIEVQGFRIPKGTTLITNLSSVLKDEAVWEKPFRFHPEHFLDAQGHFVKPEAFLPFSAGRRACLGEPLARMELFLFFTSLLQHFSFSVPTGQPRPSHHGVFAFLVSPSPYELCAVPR
Chain of Cytochrome P450 3A4 (Homo sapiens) (P08684 whole entry, looked up): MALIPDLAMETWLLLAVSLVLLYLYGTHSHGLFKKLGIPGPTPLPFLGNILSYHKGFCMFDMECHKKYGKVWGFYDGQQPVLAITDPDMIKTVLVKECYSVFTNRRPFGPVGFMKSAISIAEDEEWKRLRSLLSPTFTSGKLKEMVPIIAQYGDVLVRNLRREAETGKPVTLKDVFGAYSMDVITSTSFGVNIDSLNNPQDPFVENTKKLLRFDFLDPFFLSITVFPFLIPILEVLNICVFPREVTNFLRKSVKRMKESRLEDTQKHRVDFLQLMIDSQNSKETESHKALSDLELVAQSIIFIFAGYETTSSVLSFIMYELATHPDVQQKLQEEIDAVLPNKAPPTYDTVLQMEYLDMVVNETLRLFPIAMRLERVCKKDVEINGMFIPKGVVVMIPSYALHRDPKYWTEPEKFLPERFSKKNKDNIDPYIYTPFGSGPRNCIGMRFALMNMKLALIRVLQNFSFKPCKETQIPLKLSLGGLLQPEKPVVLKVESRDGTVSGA

## N[C@H](CP(=O)(O)O)C(=O)O
[1]
  Potency: inactive
[2]
  Potency: inactive
[3]
  Potency: inactive
[4]
  outcome: inactive
[5]
  Potency: inactive
[6]
  Potency: inactive

## COc1ccc(-n2nc(C(F)(F)F)cc2-c2ccc(Cl)cc2)cc1
[7]
  Potency: inactive
[8]
  Potency: inactive
[3]
  Potency: 7940 nM (active)

## N#CC(C#N)=Cc1ccc([N+](=O)[O-])c(O)c1
[8]
  Potency: inactive
[4]
  outcome: inactive
[5]
  Potency: inactive
[6]
  Potency: inactive

## CC[C@]1(C2=NCCN2)Cc2ccccc2O1
[6]
  Potency: inactive

## C/C(O)=C(/C#N)C(=O)Nc1cc(Br)ccc1Br
[1]
  Potency: 7940 nM (active)
[7]
  Potency: inactive
[2]
  Potency: inactive
[8]
  Potency: inactive
[3]
  Potency: inactive
[4]
  outcome: inactive
[5]
  Potency: inactive

## S=C=Nc1cccc(C2(N3CCCCC3)CCCCC2)c1
[1]
  Potency: inactive
[3]
  Potency: inactive

## C[C@H](N)Cc1cnc[nH]1
[5]
  Potency: inactive
[6]
  Potency: inactive

## CN1[C@@H]2CC[C@H]1CC(O[C@@H](c1ccccc1)c1ccc(Cl)cc1)C2 (stereo partly specified)
[7]
  Potency: inactive
[2]
  Potency: 1.26 µM (active) and 1.58 µM (active)
[5]
  Potency: 20 nM (active)
[6]
  Potency: 12.6 nM (active)

## CCOC(=O)c1ncn2c1[C@H]1CCCN1C(=O)c1cc(OC)ccc1-2
[1]
  Potency: inactive
[9]
  Potency: inactive
[2]
  Potency: inactive
[3]
  Potency: inactive
[4]
  outcome: inactive
[5]
  Potency: inactive
[6]
  Potency: inactive

## COc1ccc(CNC(=O)/C=C\c2ccc3[nH]cc(CCN(C)C)c3c2)cc1
[1]
  Potency: inactive
[2]
  Potency: inactive
[3]
  Potency: inactive
[4]
  outcome: inactive
[6]
  Potency: inactive

## COc1cc(CCN)ccc1O
[4]
  outcome: inactive
[6]
  Potency: inactive

## c1ccc2c(c1)OC[C@@H](C1=NCCN1)O2
[2]
  Potency: 631 nM (active)
[3]
  Potency: 7940 nM (active)
[5]
  Potency: inactive
[6]
  Potency: inactive

## N[C@H](CCP(=O)(O)O)C(=O)O
[8]
  Potency: inactive
[4]
  outcome: inactive
[5]
  Potency: inactive
[6]
  Potency: inactive

## O=C1C2CCN(CC2)C1(CO)CO
[1]
  Potency: 63.1 nM (active)
[3]
  Potency: 631 nM (active)

## CCCN[C@@H]1CCc2c(OC)cccc2[C@@H]1C
[2]
  Potency: 251 nM (active)

## COc1ccc(CCN)cc1O
[4]
  outcome: inactive
[5]
  Potency: inactive
[6]
  Potency: inactive

## C=C(C)CN1CC[C@@]23c4c5ccc(O)c4O[C@H]2c2[nH]c4ccccc4c2C[C@]3(O)[C@@H]1C5
[7]
  Potency: inactive

## CCN1C[C@]2(C)CC[C@H](O)[C@@]34C5C[C@@H]6[C@@H](OC)C[C@@](O)(C5[C@H]6O)[C@@H](CC23)[C@@H]14 (stereo partly specified)
[9]
  Potency: inactive

## COC(=O)N1CCN(C(=O)Cc2ccc(Cl)c(Cl)c2)[C@H](CN2CCCC2)C1
[7]
  Potency: inactive
[8]
  Potency: inactive
[4]
  outcome: inactive
[6]
  Potency: inactive

## C=C(C)[C@H]1CN[C@H](C(=O)O)[C@@H]1CC(=O)O
[9]
  Potency: inactive
[8]
  Potency: inactive
[6]
  Potency: inactive

## C=C1[C@@H](O)C2C=CC[C@H](C)C(=O)[C@@](C)(O)C=C[C@@H](OC(C)=O)[C@@]23C(=O)N[C@H](Cc2ccccc2)[C@@H]3[C@@H]1C (stereo partly specified)
[7]
  Potency: inactive

## C/C(=C\C=C/[C@@H](C)C(=O)O)[C@H]1CN[C@H](C(=O)O)[C@@H]1CC(=O)O
[3]
  Potency: inactive

## O=C1CC[C@@]2(O)[C@H]3Cc4ccc(O)c5c4[C@@]2(CCN3CC2CC2)[C@@H]1O5
[4]
  outcome: inactive
[6]
  Potency: inactive

## c1ccc([C@H]2CNCc3ccccc32)cc1
[2]
  Potency: 5010 nM (active)

## N[C@H](Cc1o[nH]c(=O)c1Cl)C(=O)O
[2]
  Potency: 158 nM (active)
[3]
  Potency: 1260 nM (active)

## Cn1cc(C(=O)C(=O)N[C@H]2CN3CCC2CC3)c2ccccc21
[1]
  Potency: inactive
[2]
  Potency: 63.1 nM (active)

## N#CC(C#N)=NNc1ccc(OC(F)(F)F)cc1
[7]
  Potency: inactive

## N[C@@]1(C(=O)O)CC[C@H](C(=O)O)C1
[9]
  Potency: inactive
[3]
  Potency: inactive
[4]
  outcome: inactive
[5]
  Potency: inactive
[6]
  Potency: inactive

## O=C(/C=C\c1ccc(Cl)cc1)N[C@@]12CCC(=O)[C@@H]3Oc4c(O)ccc5c4[C@@]31CCN(CC1CC1)[C@@H]2C5
[2]
  Potency: 5010 nM (active)

## C[C@H](N)Cc1c[nH]c2ccc(O)cc12
[4]
  outcome: inactive
[5]
  Potency: inactive
[6]
  Potency: inactive

## c1ccc(CCCCN2CCC(c3ccccc3)CC2)cc1
[9]
  Potency: inactive
[2]
  Potency: 39.8 nM (active)

## CC(C)(C)c1o[nH]c(=O)c1C[C@H](N)C(=O)O
[2]
  Potency: inactive
[4]
  outcome: inactive
[5]
  Potency: inactive
[6]
  Potency: inactive

## CS(=O)(=O)Nc1ccc(Cc2noc(-c3ccc4[nH]cc(CCN)c4c3)n2)cc1
[7]
  Potency: inactive
[2]
  Potency: 126 nM (active)

## CCOC(=O)c1ncn2c1CN(C)C(=O)c1cc(N=[N+]=[N-])ccc1-2
[9]
  Potency: inactive

## CN1[C@@H]2CC[C@H]1CC(OC(=O)N1Cc3ccccc3NC1=O)C2 (stereo partly specified)
[9]
  Potency: inactive

## Clc1ccc(C2=CCC[C@H]3CC[C@@H]2N3)cn1
[7]
  Potency: inactive

## CC1=C(O)C(=O)[C@H]2O[C@@H]2C1=O
[3]
  Potency: 158 nM (active)

## COc1ccc(C[C@H]2NC[C@H](O)[C@@H]2OC(C)=O)cc1
[2]
  Potency: 7940 nM (active)
[3]
  Potency: 3160 nM (active)

## COC(=O)CN1CN(c2ccccc2)C2(CCN(Cc3ccc4ccccc4c3)CC2)C1=O
[1]
  Potency: inactive

## CCN1C[C@]2(C)CC[C@@H](O)[C@]34C1[C@H](C[C@H]23)C12CCC(CC14)[C@](O)(CO)[C@H]2O (stereo partly specified)
[10]
  Potency: inactive
[11]
  Potency: inactive
[12]
  Potency: inactive
[13]
  Potency: inactive
[14]
  Potency: inactive
[15]
  Potency: inactive
[16]
  Potency: inactive
[17]
  Potency: inactive
[18]
  Potency: inactive
[19]
  Potency: inactive
[20]
  outcome: inactive
